# Assay results published in PubChem BioAssay (NCI).
# About 79,000 compounds went through this panel and 15% of them were active in at least one assay; those are over-represented in the sample as a whole. Values without a mark were called inactive. The source made the active and inactive calls. Rule as the data show it: active = growth inhibition above about 70%; inactive = the rest.
# Experiments:
# [1] = NCI Yeast Anticancer Drug Screen. Data for the rad50 strain (AID 155);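 also: 0% = growth of vehicle-only cultures of the same strain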; details: S. cerevisiae rad50 strain growth inhibition, active compounds read high
# Method in brief: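 Genetically altered yeast (DNA repair pathway); compound treatment; growth inhibition vs vehicle ctrl.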
# [2] = NCI Yeast Anticancer Drug Screen. Data for the mec2-1 strain (AID 157); details: S. cerevisiae mec2-1 strain, active compounds read high
# Method in brief: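 Test agents were screened against the mec2-1 yeast strain, with defined DNA repair or cell cycle alteration. Growth was scored as inhibition against vehicle-only controls.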
# [3] = NCI Yeast Anticancer Drug Screen. Data for the sgs1 mgt1 strain (AID 161);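 also: 0% = growth of cultures given vehicle only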; details: S. cerevisiae sgs1 mgt1 strain, active compounds read high
# Method in brief: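 Read-out: growth inhibition vs vehicle controls. Cells: mutant yeast strain deficient in DNA damage repair.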
# [4] = NCI Yeast Anticancer Drug Screen. Data for the cln2 rad14 strain (AID 165);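 also: 0% = growth equal to vehicle treated cultures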; details: S. cerevisiae cln2 rad14 strain, active compounds read high
# Method in brief: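 Growth of compound-exposed yeast (cln2 rad14 genotype) measured and expressed as inhibition relative to vehicle.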
# [5] = NCI Yeast Anticancer Drug Screen. Data for the bub3 strain (AID 167); details: S. cerevisiae bub3 mutant strain, active compounds read high
# Method in brief: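 Yeast carrying a defined mutation is treated with each compound, and growth is compared with that of vehicle-exposed cells to give inhibition.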
# [6] = NCI Yeast Anticancer Drug Screen. Data for the mlh1 rad18 strain (AID 175); details: S. cerevisiae mlh1 rad18 strain growth inhibition, active compounds read high
# Method in brief: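 In this whole-cell yeast screen, a strain with altered DNA damage repair is challenged with compound, and its growth is measured against matched vehicle-treated controls.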
# [7] = at 5.0 µM (retest, dose inferred, filed as 0.5)
# [8] = at 50.0 µM (retest, dose inferred, filed as 5.0)
SMILES,"growth inhibition [1, 7]","growth inhibition [1, 8]",growth inhibition ([1]; at 50.0 µM),"growth inhibition [2, 7] [%]","growth inhibition [2, 8]",growth inhibition ([2]; at 50.0 µM),"growth inhibition [3, 7]","growth inhibition [3, 8]",growth inhibition ([3]; at 50.0 µM),"growth inhibition [4, 7] [%]","growth inhibition [4, 8]",growth inhibition ([4]; at 50.0 µM),"growth inhibition [5, 7]","growth inhibition [5, 8]",growth inhibition ([5]; at 50.0 µM),"growth inhibition [6, 7]","growth inhibition [6, 8]",growth inhibition ([6]; at 50.0 µM)
COc1cc2c[n+](C)c3c4cc(OC)c(OCc5ccccc5)cc4c(OCc4ccccc4)cc3c2cc1OC,33%,96% (active),59.4%,14,93% (active),53.7%,0%,94% (active),51.1%,5,91% (active),96.6% (active),16%,95% (active),93.5% (active),18%,95% (active),65.8%
O=S1(=O)CCc2ccccc2C(Br)C1Br (configuration not stated),13%,98% (active),100% (active),7,99% (active),99.6% (active),15%,12%,99.5% (active),17,99% (active),98.3% (active),-6%,99% (active),98.2% (active),10%,99% (active),99.3% (active)
CCCCCCc1ccc(O)cc1O,5%,98% (active),99.5% (active),-3,100% (active),99.8% (active),-1%,100% (active),99.5% (active),-4,99% (active),99.5% (active),-1%,99% (active),99.5% (active),-1%,99% (active),36%
CS(=O)(=O)C(=Cc1ccccc1Cl)S(C)(=O)=O,30%,57%,-12.7%,20,29%,-1.65%,11%,7%,4.05%,2,13%,12.1%,0%,6%,5%,38%,62%,-28.1%
CC1OC(CC(=O)O)Cc2c1c(O)c1c(O)cc(-c3cc(=O)c4c(=O)c5c(c(=O)c=4c3=O)CC(CC(=O)O)OC5C)c(O)c1c2O (configuration not stated),-3%,6%,-7.4%,3,2%,7.35%,-1%,2%,54.4%,1,29%,-24.4%,22%,14%,11.3%,0%,2%,15.7%
Nc1ccc(S(=O)(=O)Nc2cc(Cl)cc(Cl)c2)cc1,-4%,92% (active),99.5% (active),-4,100% (active),97.2% (active),-4%,99% (active),99.3% (active),-15,99% (active),97.3% (active),3%,99% (active),99.2% (active),1%,99% (active),98.2% (active)
Oc1ccc(C2CCCCC2)cc1,1%,59%,85.5% (active),-4,51%,79.5% (active),-10%,54%,95.3% (active),-4,37%,5.7%,-4%,62%,48.6%,0%,40%,93.8% (active)
O=C1C=CC(=O)N1C12CC3CC(CC(C3)C1)C2,41%,99% (active),90.8% (active),62,99% (active),93.4% (active),73% (active),99% (active),90.9% (active),13,99% (active),91.5% (active),72% (active),99% (active),91.8% (active),76% (active),99% (active),90.7% (active)
O=NN(CCCl)C(=O)Nc1cc(=O)[nH]c(SCc2ccccc2)n1,-23%,52%,8.95%,3,10%,-3.6%,-10%,33%,4.7%,14,12%,45.5%,5%,30%,16.9%,-11%,70% (active),66.5%
Cc1c(NC(=O)CCl)c(=O)oc2c(C)c3occc(=O)c3cc12,59%,97% (active),96.8% (active),16,93% (active),83.8% (active),7%,89% (active),90.8% (active),10,85% (active),29.3%,10%,91% (active),79.2% (active),13%,94% (active),92% (active)
COc1ccc(NS(=O)(=O)c2ccc(N=Cc3c4ccccc4nc4cc(Cl)ccc34)cc2)nn1,23%,-9%,94.2% (active),14,-5%,91.8% (active),17%,-8%,95.6% (active),5,-6%,36.9%,22%,-4%,52.2%,13%,-4%,95.8% (active)
S=C1NC2=C(CSC/C2=C\c2ccccc2)C(c2ccccc2)N1 (configuration not stated),10%,96% (active),60.2%,-8,97% (active),58.2%,8%,97% (active),65.2%,26,96% (active),68.8%,-45%,96% (active),73.1% (active),35%,97% (active),72.3% (active)
Cc1ccc(C2(C)CC/C(=N/O)c3cc(C)c(C)cc32)cc1C (configuration not stated),72% (active),89% (active),90.5% (active),61,88% (active),90.8% (active),66%,90% (active),88.7% (active),63,91% (active),91.2% (active),80% (active),92% (active),87.9% (active),83% (active),92% (active),90.5% (active)
CCC(=O)C(CCN(CC)CC)(CCN(CC)CC)c1ccccc1,-1%,-5%,87.5% (active),-2,-4%,99.3% (active),-2%,-4%,42.4%,3,-8%,71% (active),1%,-3%,99.2% (active),-2%,-7%,97.8% (active)
Nc1ccc(Oc2ccccc2)cc1,2%,38%,67.5%,-3,7%,33.9%,-9%,37%,75.6% (active),-1,1%,1.2%,0%,-18%,25.4%,-3%,28%,54.8%
NCc1ccccc1-c1c2nc(c(-c3ccccc3CN)c3ccc([nH]3)c(-c3ccccc3CN)c3nc(c(-c4ccccc4CN)c4ccc1[nH]4)C=C3)C=C2,41%,84% (active),79% (active),34,83% (active),83% (active),37%,82% (active),86.2% (active),32,66%,78.8% (active),37%,90% (active),79.7% (active),54%,84% (active),76.2% (active)
COc1cc2c(cc1O)C(O)CCCC2 (configuration not stated),-146%,-152%,6.6%,-45,-55%,-14.6%,-62%,-32%,41.8%,-52,-61%,-4.15%,-64%,-75%,-6.4%,-147%,-108%,12.3%
Cc1cccc(Cc2cccc(Cl)c2)c1O,-1%,95% (active),99.3% (active),-1,98% (active),99.8% (active),3%,89% (active),99.6% (active),-4,90% (active),99% (active),-9%,94% (active),99.1% (active),8%,96% (active),98.9% (active)
CC1COC(c2cn[nH]c2C(N)=O)C1O (configuration not stated),-7%,13%,-0.5%,5,15%,21%,7%,14%,-6.4%,-33,-18%,39.4%,4%,24%,0.85%,3%,16%,7.65%
